An excerpt weighted towards active compounds, which were near 10% of everything screened.
FLuc inh-1 – Photinus pyralis luciferase inhibition; purified P. pyralis luciferase, luminescence, biochemical; Potency, µM (highest dose often 115 µM), most hits filed as inhibitors; 2.5% of 76,000 active; also: % is scaled to controls: 0 for no effect and ±100 for the full control effect; nearly all actives have a fitted effect of over 65% in size
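Biochemical qHTS: compound (6-point titration) added to 10uM D-luciferin plus 10uM ATP in Tris acetate pH 7.5 buffer with Mg, Tween-20 and BSA, then purified enzyme at 10nM; light output imaged.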
hNpr1 antagonist – human Npr1 receptor antagonism | HEK293 hNpr1 GloSensor cGMP, ANP-stimulated luminescence | 1.6% of 76,000 active | AID 1347048 | Potency, µM (doses to about 46.3 µM), for the others: at the highest dose activity change, negative = inhibition, usual class: inhibitors | P16066; calls by dose curve; also: % is scaled to controls: 0 for no effect and ±100 for the full control effect; nearly all actives have a fitted effect of over 60% in size
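HEK293 cells stably expressing human Npr1 and cGMP GloSensor pGS-40F, loaded 2 h with 2% GloSensor reagent, given compound 30 min at room temperature. Luminescence read before and 20 min after 0.1 nM hNppA.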
GPT2 inh – inhibitors of human GPT2 alanine aminotransferase. Q8TD30. Recombinant GPT2, coupled pyruvate oxidase/HRP Amplex Red fluorescence. Potency, µM (top dose mostly 57.7 µM), for inactives: top-dose activity change, negative = inhibition, usual class: inhibitors. 0.25% of 100,000 active. AID 1671188; also: % is scaled to controls: 0 for no effect and ±100 for the full control effect; nearly all actives have a fitted effect of over 60% in size
Target sequence (Q8TD30 whole entry, looked up): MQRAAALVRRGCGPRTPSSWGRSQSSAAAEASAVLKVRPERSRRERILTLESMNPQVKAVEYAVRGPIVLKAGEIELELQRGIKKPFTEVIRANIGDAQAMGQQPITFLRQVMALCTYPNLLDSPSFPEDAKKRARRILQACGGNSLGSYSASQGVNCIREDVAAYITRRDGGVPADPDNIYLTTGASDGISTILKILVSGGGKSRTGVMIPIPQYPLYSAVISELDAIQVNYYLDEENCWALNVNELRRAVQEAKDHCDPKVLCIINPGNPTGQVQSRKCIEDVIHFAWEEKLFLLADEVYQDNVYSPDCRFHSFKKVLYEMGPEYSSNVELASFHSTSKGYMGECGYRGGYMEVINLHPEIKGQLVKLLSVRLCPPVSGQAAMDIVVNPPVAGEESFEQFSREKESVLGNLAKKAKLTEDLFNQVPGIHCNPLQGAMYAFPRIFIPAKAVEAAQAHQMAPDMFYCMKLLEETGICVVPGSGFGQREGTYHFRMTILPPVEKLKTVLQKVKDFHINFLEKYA
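Fluorescence read-out: pyruvate from GPT2 turnover coupled to pyruvate oxidase, HRP and Amplex Red (0.2mM ThPP, 0.2U/mL PO and HRP, 50uM Amplex final). Substrates 250uM a-KG, 2mM L-alanine; enzyme 10ng/uL; 30 min RT.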
3T3 cytotox – cytotoxic compounds in NIH 3T3 cells. Potency, µM (doses to about 96.7 µM), inactives show top-dose activity change, negative = cytotoxicity, usual class: inhibitors. NIH 3T3 viability, CellTiter-Glo ATP luminescence, 48-72 h. 4.3% of 94,000 active. AID 1345082; also: % is scaled to controls: 0 for no effect and ±100 for the full control effect; nearly all actives have a fitted effect of over 55% in size
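Cytotoxicity is measured as loss of cellular ATP: NIH 3T3 cells (400/well) are exposed to compound for 48 or 72 hr at 37 °C, then CellTiter-Glo luminescence is imaged after 10 min at room temperature.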
HEK cytotox – kills HEK 293 cells. HEK 293 viability, ATP luminescence (CellTiter-Glo), 48-72 h. Potency, µM (highest dose often 115 µM), inactives show at the highest dose activity change, negative = cytotoxicity, most hits filed as inhibitors. 6.6% of 94,000 active; also: % is scaled to controls: 0 for no effect and ±100 for the full control effect; nearly all actives have a fitted effect of over 60% in size
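CellTiter-Glo luminescence (cellular ATP) was read after 48 or 72 hr of compound exposure at 37 degree Celsius. Cells were HEK 293 plated at 250 cells/well.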
FLuc SDR no ATP – stabilizes firefly luciferase without ATP; Purified FLuc-C-HiBiT, Nano-Glo HiBiT luminescence, no ATP; Potency, µM (doses to about 32.7 µM), for the others: at the top dose activation (signal gain), actives largely listed as activators; shares compounds with FLuc inh-1; 7.8% of 1,300 active; also: nearly all actives have a fitted effect of over 55% in size
FLuc SDR ATP – firefly luciferase binding stabilization, ATP added; shares compounds with FLuc inh-1; purified FLuc-C-HiBiT + ATP, HiBiT complementation luminescence; Potency, µM (doses to about 32.7 µM), for inactives: at the highest dose activation (gain of signal), actives largely listed as activators; 8.7% of 1,300 active; AID 1963319;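 also: signal reports ligand binding via conformational change of the enzyme rather than luciferase catalysis; % of control where 0% means no effect; nearly all actives have a fitted effect of over 55% in size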
FLuc inh-2 – blocks firefly luciferase enzymatic activity; shares compounds with FLuc inh-1; Potency, µM (series often up to 32.7 µM), inactives show at the highest dose activity change, negative = inhibition, hits mostly inhibitors; 42% of 1,300 active; purified FLuc-C-HiBiT enzyme, luciferin luminescence; also: % is scaled to controls: 0 for no effect and ±100 for the full control effect; nearly all actives have a fitted effect of over 70% in size
Numbers without * were called inactive; i = inactive; ? = inconclusive; . = no result shown; [ ] = remark or other dose. Unless noted, calls follow the shape of the dose curve; as a rule, active = well fitted curve in the direction sought with a large enough effect; inconclusive = small, poorly fitted or top-dose-only effect, or another doubt; inactive = no such curve, though single readings can be large; an effect the other way counts as inactive or inconclusive. Potency is read from the fitted curve at half-maximal effect.

SMILES	FLuc inh-1	hNpr1 antagonist	GPT2 inh	3T3 cytotox	HEK cytotox	FLuc SDR no ATP	FLuc SDR ATP	FLuc inh-2
CCNc1cc(N2CCC(CCC(=O)Nc3ccc4c(c3)OCCO4)CC2)ncn1	7.94µM*	-28.4%	-27.2%	?	?	17.9%	19.3%	?
O=C(O)c1ccc(-c2noc(-c3cccc(C(F)(F)F)c3)n2)cc1	.	.	.	.	.	11.7%	19.8%	?
COc1ccc(-c2cnc([C@@H]3COCCN3Cc3ccccc3)[nH]2)cc1	i	-22.3%[70.6 µM]	i	?	?	.	.	.
CCOc1ccccc1NC(=O)N1CCC2(CC1)CC(Cc1nc(-c3ccncc3)no1)CCO2 (centres undefined)	i	-24.6%	i	?	?	.	.	.
O=C(NCc1cccc(F)c1)N1CCC(Oc2ncccc2C(=O)N2CCOCC2)C1 (centres undefined)	i	3.5%	i	i	9.2%	.	.	.
Cc1noc(C)c1CC(=O)N1CCOc2c(cc(-c3nc4ccccc4s3)cc2OC2CCOC2)C1 (centres undefined)	.	.	.	.	.	11.8%	11.5%	-3.6%
CN1[C@@H](c2ccc(Cl)cc2)[C@@H](C(=O)NCCc2cnc[nH]2)C[C@@]1(C)C(=O)O	i	2.3%	0.5%	i	1.2%	.	.	.
COc1ccc2nc(-c3cc(OC)c(OC)c(OC)c3)cc(C(=O)NCC(=O)Nc3ccc(C(C)=O)cc3)c2c1	.	.	-7.3%	.	.	.	.	.
CN1CCN(C(=O)c2cc(-c3cc(Cl)cc(Cl)c3)nc3c2cnn3C)CC1	.	.	i	?	?	.	.	.
CCc1nc2c(c(-c3ccc(OC)cc3)n1)CCN(Cc1ccccc1)CC2	.	.	i	-16.3%	?	.	.	.
CCN1CC(c2ccccc2)CC2(CCN(C(=O)c3ccon3)CC2)C1 (centres undefined)	i	-1.7%	-11.7%	-11.6%	-12.0%	.	.	.
COc1ccc(-c2nc(-c3ccc(C(=O)O)cc3)no2)cc1	.	.	.	.	.	12.4µM*	0.111µM*	0.111µM*
CSCC(=O)Nc1nn(-c2ccc(F)cc2)c2cccc(N3CCOCC3)c12	6.31µM*	?	-21.3%	?	?	23.3%	15.7%	?
Cc1ccc(NC(=O)C2CCN(C(=O)c3ncn4c3COC(c3ccc(F)cc3)C4)CC2)c(F)c1 (centres undefined)	12.6µM*	-1.9%	i	i	-1.2%	14.5%	?	?
O=C(c1ccc(F)cc1)N1CCn2c(nnc2C2CC2)C1	i	2.2%[70.6 µM]	-6.6%[88.5 µM]	-22.3%[138 µM]	-1.5%[172 µM]	11.9%[49.3 µM]	8.7%[49.3 µM]	1.5%[49.3 µM]
COc1ccc(C(=O)COC(=O)CCCC(=O)Nc2ccc(C(C)=O)cc2)cc1	.	.	.	.	.	28.6%	18.7%	?
Cc1nc(NC(=O)N2CCC[C@@H]2C(N)=O)sc1-c1csc(C(C)(C)C)n1	.	.	i	.	.	.	.	.
O=C(NCc1ccc2c(c1)OCO2)C1CCN(c2cn[nH]c(=O)c2)C1 (centres undefined)	i	9.6%	i	-4.9%	i	.	.	.
O=C1CC(NC2CCSCC2)CN1CCc1cccc(Cl)c1 (centres undefined)	i	7.0%	1.9%	-18.5%	-14.9%	.	.	.
O=C(NCc1ccc2c(c1)OCO2)C1CCN(c2cc(C(F)(F)F)ncn2)CC1	10µM*	?	i	?	?	15.6%	17.3%	?
CSc1ccc(/C=C/c2nc3ccccc3n2S(=O)(=O)c2ccc(Br)cc2)cc1	.	.	.	.	.	7.85µM*	?	0.7µM*
CC(C)NC(=O)Nc1ccc([C@H]2OCC(=O)N(CC(=O)N(C)C)[C@@H]2CO)cc1	i	1.3%[70.6 µM]	1.8%[88.5 µM]	i	4.9%[172 µM]	.	.	.
O=C(CSc1nnc2[nH]c(=O)cc(-c3ccccc3)n12)Nc1ccc(OC(F)(F)F)cc1	.	.	.	.	.	19.5%	15.0%	7µM*
NC(=O)[C@@H]1CCCN1C(=O)c1ccc2oc(-c3cccc(F)c3)nc2c1	11.2µM*	2.9%	i[11.5 µM]	?	?	17.4%	15.9%	-18.6%
CN(C)c1cccc(C(=O)NC2CCN(c3cc(-c4ccc(Cl)cc4)[nH]n3)C2)c1 (centres undefined)	12.6µM*	-28.5%	-30.7%	?	?	9.9%	?	?
SMILES	FLuc inh-1	hNpr1 antagonist	GPT2 inh	3T3 cytotox	HEK cytotox	FLuc SDR no ATP	FLuc SDR ATP	FLuc inh-2
CC(=O)Nc1ccc(CN2CC(Oc3ccc(F)cc3F)C2)cc1	.	.	-10.7%	-17.9%	-15.7%	.	.	.
COc1ccc(-c2cc(N3CCCC(NC(=O)c4ccc5[nH]ccc5c4)C3)n[nH]2)cc1 (centres undefined)	4.47µM*	-25.3%	?	?	?	27.8%	16.0%	4.95µM*
Cc1cn2nc(C(=O)Nc3ccc(C(=O)N4CCCC4)cc3)cc2c(=O)[nH]1	7.94µM*	4.7%	i	?	?	?	?	9.89µM*
CCC1(CC)CCN(C(=O)c2coc(COc3ccc4sc(C)nc4c3)n2)C1	i	-25.8%	0.0%[11.5 µM]	?	?	.	.	.
O=C(NC1CCN(c2cc(-c3ccc(Cl)cc3)[nH]n2)C1)c1ccc(F)c(F)c1 (centres undefined)	i	-15.2%	-19.6%	?	?	.	.	.
COc1ccc(-c2ccc3c(n2)c(=O)ncn3Cc2ccccc2)cc1OC	i	-1.3%[70.6 µM]	?	?	-16.9%[172 µM]	.	.	.
CN1C(=O)CO[C@H](c2ccc(NC(=O)NC(C)(C)C)cc2)[C@H]1CO	i	-0.9%[70.6 µM]	-15.6%[88.5 µM]	?	-2.2%[172 µM]	.	.	.
OC1(CN2CCCN(c3nc4ccccc4s3)CC2)CNCCOC1 (centres undefined)	12.6µM*	1.6%	-8.9%	?	?	17.3%	13.6%	-6.7%
COc1ccccc1-c1nc(-c2ccc(C(=O)O)cc2)no1	.	.	.	.	.	15.7%	2.21µM*	1.97µM*
Cc1cc2c(c(-c3nc4ccccc4s3)c1)OC(CNC(=O)CCc1cccnc1)C2 (centres undefined)	.	.	.	.	.	14.4%	8.9%	?
Oc1cc(-c2nc3ccccc3s2)cc2c1OCCN(Cc1ncccn1)C2	?	2.7%	i	-37.1%	?	12.9%	10.9%	-14.9%
O=C(Nc1ccc2oc(-c3ccccc3F)nc2c1)c1ccccc1Cl	.	.	.	.	.	20.1%	16.6%	?
N#Cc1c(-n2ncnc2-c2cccc(Cl)c2)sc2c1CCCCC2	.	.	.	.	.	29.0%	?	1.97µM*
